Measured values taken from PubChem BioAssay.

How the values were obtained:
[1] = biological target: Tumor necrosis factor receptor superfamily member 10B (Homo sapiens) (UniProt O14763); assay: caspase-8 TRAIL sensitization, hit retest, confirmation, cell-based, NB7+caspase-8, with/without TRAIL, luminescence panel (AID 651596); conditions: NB7 neuroblastoma + caspase-8, TRAIL sensitization, luminescence viability, with TRAIL, mean of runs, at 10 µM, stronger effect = higher value
[2] = as above; conditions: NB7 neuroblastoma + caspase-8, without TRAIL, luminescence viability, without TRAIL, mean of runs, at 10 µM

Sequence of Tumor necrosis factor receptor superfamily member 10B (Homo sapiens) (O14763 whole entry, looked up): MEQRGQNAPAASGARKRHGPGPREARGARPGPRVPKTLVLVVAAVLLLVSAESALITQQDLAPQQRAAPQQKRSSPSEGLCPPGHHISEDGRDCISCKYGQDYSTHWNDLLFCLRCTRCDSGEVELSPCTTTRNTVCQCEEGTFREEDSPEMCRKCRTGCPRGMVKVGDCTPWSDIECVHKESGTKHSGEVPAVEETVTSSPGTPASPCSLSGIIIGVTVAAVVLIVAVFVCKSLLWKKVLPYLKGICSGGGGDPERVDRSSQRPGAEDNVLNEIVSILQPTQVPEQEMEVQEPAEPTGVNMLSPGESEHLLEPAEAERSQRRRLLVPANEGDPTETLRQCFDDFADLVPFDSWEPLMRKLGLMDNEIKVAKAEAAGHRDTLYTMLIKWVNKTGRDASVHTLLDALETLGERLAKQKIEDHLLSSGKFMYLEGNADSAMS

SMILES | activity [1] | activity [2]
COc1ccc2nc(NC(=O)c3ccccc3F)sc2c1 | 78.1% | 73.8%
CSC(=Nc1ccccc1)N=C(SCc1ccccc1)N(C)C | 96.8% | 98.5%
N/C(CCS(=O)(=O)c1ccc(Cl)cc1)=N\OC(=O)c1ccc(Cl)cc1 | 98.2% | 93.3%
Cc1ccc(NC(=O)C(=O)Nc2ccccn2)cc1 | 75.7% | 71.7%
C/C(=N\Nc1nncc2ccccc12)c1cccc(OC(F)F)c1 | 75.8% | 72.8%
COc1ccc2nc(-c3ccccn3)ccc2c1 | 82.1% | 77.5%
Fc1ccccc1-c1ccc(/C=N/Nc2nc3ccccc3[nH]2)o1 | 82.7% | 79.2%
CCOc1ccc(C(=O)Nc2ccc3c(c2)OCCO3)cc1 | 70.5% | 61.4%
O=C(Cn1ncc(Cl)c(Cl)c1=O)c1ccc2c(c1)OCCO2 | 39.7% | 76%
CCOC(=O)c1c(CSC(=N)N)n(-c2ccc(C)cc2)c2cc(Br)c(OC(C)=O)cc12 | 90.7% | 81.3%
Cc1ccccc1-n1nnnc1Sc1nnnn1-c1ccccc1 | 46.1% | 91.3%
CCC(=O)Nc1ccc(C(=O)Cn2ncc(Cl)c(Cl)c2=O)cc1 | 99.4% | 99.3%
O=C(c1ccc(CSc2nc3ccncc3[nH]2)cc1)N1CCCCCC1 | 85.7% | 82.1%
Nc1cnnc(N/N=C\c2ccccc2)c1Cl | 22.9% | 19.8%
Cc1ccc(/C(N)=N/OC(=O)c2ccc(F)cc2)cc1 | 96.3% | 92.5%
CC(=O)Nc1ccc(NC(=O)CSc2nnc(NC(=O)c3ccccc3F)s2)cc1 | 69.5% | 63.9%
O=C(Nc1nnc(SCC(=O)N2CCOCC2)s1)c1ccccc1Cl | 72.6% | 78.2%
O=C(/C=C/c1cccnc1)/C=C/c1cccnc1 | 91.5% | 69.7%
Clc1ccc(-c2nc(-c3cnccn3)no2)cc1 | 45.6% | 39.1%
CCC(=O)c1ccc(/C=C/c2nc3ccccc3n2C)o1 | 61.2% | 54.8%
Cc1ccccc1Nc1nc(N)nc(CCl)n1 | 98.5% | 96.2%
O=C(CN1CCN(S(=O)(=O)c2ccc(F)cc2)CC1)Nc1ccc(Cl)c(C(F)(F)F)c1 | 24.1% | 31.8%

SMILES | activity [1] | activity [2]
S=C(Nc1ccc(Cl)cc1)c1nc2ccccc2[nH]1 | 60.6% | 65.9%
CN(C(=O)c1ccc(NC(=O)Cc2cccc(NC(=O)C3CCCN(S(=O)(=O)c4cccc([N+](=O)[O-])c4)C3)c2)cc1)C1CC1 (stereo unspecified) | 56.3% | 36.1%
COc1ccc(C2C(O)C(c3c[nH]c4ccccc34)=NN2C(=O)CCl)cc1 (stereo unspecified) | 99.2% | 99.2%
COc1ccc(NC(=O)c2cccc(N3C(=O)c4ccc(C(=O)Nc5ccc(OC)c(O)c5)cc4C3=O)c2)cc1O | 71.7% | 85.6%
Cc1nc(N)nc(N)c1CCCc1ccc(Cl)c(Cl)c1 | 69.6% | 74.8%
Cc1cccc(NC(=O)c2nc[nH]c2C(=O)N[C@@H](CCCCNC(=O)OC(C)(C)C)C(=O)OC(C)(C)C)c1 | 80.3% | 77%
CC(C)c1nnc(NC(=O)c2nc(S(=O)(=O)Cc3ccc(F)cc3)ncc2Cl)s1 | 72.9% | 41.8%
CCCCn1c(=O)[nH]c(=O)c2c1nc(Cn1ncc(Cl)c(Cl)c1=O)n2CCC | 98.7% | 99%
CCCCN(CC)CCCNC(=O)C1c2ccccc2C(=O)N(C)C1c1cn(C)c2ccccc12 (stereo unspecified) | 71.8% | 69.7%
COCCOCCn1c(/C=C/c2ccccc2)nc2ccccc21 | 65.4% | 77.1%
CC(C)(C)c1ccc(-c2cn(-c3ccc(Br)cc3)c3[n+]2CCCS3)cc1 | 71.9% | 55.1%
Cc1ccc(C(C)C)c(OCC(=O)Nc2ccc3c(c2)nc(CCN2CCCCC2)n3C)c1 | 7.92% | 39.4%
COc1ccc(C=C2OC(=O)C(C(C)=O)=C2O)cc1 | 90.4% | 89%
COc1ccc(Oc2c(Cl)cnn(-c3ccc(C)cc3)c2=O)cc1 | 96.9% | 89.9%
CCOCc1nc(N)nc(N)c1-c1cccc(Cl)c1 | 46.8% | 61.9%
CCN(CC)c1ccc(/C=N/NC(=O)c2ccccn2)cc1 | 57.3% | 45.4%
COc1ccc(/C=C/c2nc3ccccc3n2Cc2ccccc2OC)cc1 | 78.5% | 67.7%
C=CCN=c1scc(-c2ccccc2)n1/N=C/c1ccccn1 | 37.6% | 24.8%
O=C(NC1=NC2CCCCC2N1)c1ccccc1 (stereo unspecified) | 62.8% | 52.1%
CCN1CCN(CCNC(=O)c2ccc3c(c2)N(Cc2ccc(F)cc2)C(=O)/C(=C/c2ccccc2)S3)CC1 | 53.4% | 80.5%
CCOC(=O)c1c(C)nc2c3ccccc3ccn12 | 51.9% | 58.9%
